Bioassay records: PubChem BioAssay, The Scripps Research Institute Molecular Screening Center
MITF primary: inhibitors of human MITF. O75030. AlphaScreen MITF homodimerization, bead proximity signal. inhibition, % at 2.6 µM. actives 0.91% (n = 650,000); in the data active = inhibition above about 50%;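 note: 0% = vehicle wells with protein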
TEAD-YAP inh: TEAD-YAP interaction inhibition; HEK-TIYL cells, TEAD-Gal4/YAP UAS-luciferase luminescence; inhibition, % at 9.12 µM; actives 1.4% (n = 640,000); AID 1259422; in the data active = inhibition above about 32%;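 note: 0% = median of test compound wells and 100% = reference inhibitor wells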
FBW7 act: activators of human E3 ligase FBW7. Q969H0. AlphaScreen FBW7–phospho-cyclin E peptide binding, activator screen. normalized activity (activation), % at 26.1 µM. actives 0.13% (n = 650,000). AID 1259310; in the data active = normalized activity above about 1.9%;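 note: purified mutant Fbw7 with reduced substrate affinity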
GPR151 ag: activators of human GPR151 | Q8TDV0 | PathHunter beta-arrestin GPR151 cells, luminescence | activation, % at 11.2 µM | actives 1% (n = 650,000); in the data active = activation above about 4.9%;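 note: 0% = median of compound wells and 100% = cells with positive control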
GPR151 confirm: confirmation of human GPR151 activators. shares compounds with GPR151 ag. GPR151 PathHunter beta-arrestin cells, luminescence, 90 min; % of EA-reagent control over plate median. activation, % at 11.2 µM. 6,700 tested, under 10 active. AID 1508609;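 active = mean percent activation across replicates above the confirmation screen cutoff of 4.91%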
GPR119 counter: activates human GPR119 in a GPR151 counter-screen | shares compounds with GPR151 ag | GPR119 PathHunter beta-arrestin cells, luminescence, 90 min; 0 = compound-well median, 100 = enzyme-acceptor control | activation, % at 11.2 µM | actives 0.3% (n = 6,700) | AID 1508611;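 active = mean percent activation in the counterscreen above 29.09%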;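 note: counterscreen on off-target GPR119 to flag nonselective hits from the GPR151 activator screen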
Target sequence (Q8TDV5 whole entry, looked up): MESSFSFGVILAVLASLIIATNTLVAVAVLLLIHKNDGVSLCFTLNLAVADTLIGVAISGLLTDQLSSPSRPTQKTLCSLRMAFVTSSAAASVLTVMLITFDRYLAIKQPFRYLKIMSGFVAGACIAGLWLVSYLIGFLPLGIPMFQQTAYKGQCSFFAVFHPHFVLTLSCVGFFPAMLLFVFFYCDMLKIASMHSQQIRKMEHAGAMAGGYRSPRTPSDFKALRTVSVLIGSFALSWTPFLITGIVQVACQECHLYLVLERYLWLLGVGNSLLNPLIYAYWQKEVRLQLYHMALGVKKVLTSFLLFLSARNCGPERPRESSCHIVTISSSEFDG
Starred values were filed as active, the others as inactive; . = not tested or not shown; ! = a repeat was not active. Rows were chosen to be rich in hits. Some 3.5% of all compounds tested hit in one or more screens of this group.

SMILES | MITF primary | TEAD-YAP inh | FBW7 act | GPR151 ag | GPR151 confirm | GPR119 counter
C=CCn1c(=O)c2ccccc2n2c(SCC(=O)Nc3ccccc3C(=O)OC)nnc12 | -7 | 1 | 0 | 5.0* | 0 | -6
CC(OCc1ccccc1)C(NC(=O)OC(C)(C)C)C(=O)Nc1nccs1 (stereo not given) | -1 | 1 | 0 | 13* | 1 | 7
O=S(=O)(c1cccs1)N(Cc1ccco1)C1CCN(CCc2cccs2)CC1 | 17 | 3 | 0 | 7.5* | -1 | -13
CC(=O)c1ccc(C(=O)N=c2sc3cccc(F)c3n2C)cc1 | 3 | 3 | 0 | 0 | . | .
COc1cccc(NC(=O)c2cccn(OCc3ccccc3F)c2=O)c1 | -30 | -17 | 0 | 6.2* | 0 | 6
CCCc1cc(=O)[nH]c(SCC(=O)N2CCN(c3ccccc3OC)CC2)n1 | 3 | 7 | 0 | 6.7* | -1 | -9
COC(=O)[C@@H]1CCCN1C(=O)CC1(c2ccccc2C)CC(=O)N(C2CCCC2)C1=O (stereo not given in full) | -5 | -40 | 1 | 1 | . | .
Cc1noc(C)c1COC(=O)CCc1ccc(S(=O)(=O)N2CCCCC2)cc1 | 6 | 5 | 0 | 5.0* | 0 | -6
COC(=O)[C@@H](NC(=O)c1cc(COc2c(F)cccc2F)on1)c1ccccc1 | 13 | -1 | 0 | 1 | . | .
COc1cc(C#N)ccc1OCCc1ccccc1 | -9 | -22 | 0 | 2 | . | .
CCCOc1ccc(N2C(=O)CC(NCCCc3ccccc3)C2=O)cc1 (stereo not given) | -2 | -8 | 0 | 6.1* | 0 | -7
Cc1cccc(Cl)c1OCCCCn1ccnc1 | 1 | 1 | 0 | -1 | . | .
Cc1c(Cl)cccc1NC(=O)CSc1ncnc2c1sc1ccccc12 | 5 | 16 | 0 | 12* | -1 | 3
Cc1ccc(S(=O)(=O)NC(CSCC(=O)O)C(=O)O)cc1 (stereo not given) | 10 | -3 | 1 | 0 | . | .
O=C(CSc1nc2ccc(Nc3nc(N4CCOCC4)nc(N4CCOCC4)n3)cc2s1)NC1CC1 | -1 | 0 | 0 | 9.3* | 1 | 12
CCCN1C(=O)CN(C2CCC(C)CC2)C(=O)C1c1ccc(F)cc1 (stereo not given) | -1 | -7 | 0 | 1 | . | .
CCC(=O)NC(c1cccs1)c1cc([N+](=O)[O-])c2cccnc2c1O (stereo not given) | 45 | 2 | -1 | 1 | . | .
O=C1CCN2N=C(c3ccccc3)CC=C2O1 | -2 | -5 | 0 | -1 | . | .
Cc1ccc(NC(=O)C2CCCN2c2nn3c(=O)cc(C)nc3s2)c(Cl)c1 (stereo not given) | 6 | 3 | 0 | 5.0* | 0 | -5
O=C1N(C2CCCC2)C[C@@H]2C[C@@H](c3cccn3-c3nccs3)N3CCC[C@@]123 | 6 | 4 | 0 | 6.4* | 1 | 5
COc1ccc(CCNC(=O)c2cc(Cl)ccc2[N+](=O)[O-])cc1 | 4 | 9 | 0 | 5.1* | 0 | -8
CCC(=O)Nc1nnc(SCC(=O)Nc2ccc(Cl)c(Cl)c2)s1 | 3 | 3 | 0 | 8.9* | 0 | 6
CCCS(=O)(=O)N1CCN(Cc2ccc(OC)cc2OC)CC1 | 35 | -7 | 0 | -1 | . | .
CCCCCCOc1ccccc1/C=C1/N=C(c2ccc(Cl)cc2)OC1=O | 8 | 3 | 0 | 0 | . | .
Cc1ccccc1CNC(=O)C(C)SCc1ccccc1 (stereo not given) | 3 | 5 | 1 | 0 | . | .
COc1ccc(C#C[C@@H]2C=C[C@H](OC(C)=O)[C@@H](COC(C)=O)O2)cc1 | -8 | . | 0 | 9.3*! | 1 | -5
